These results are taken from article PMC11006913.

Residue numbers refer to the chain shown, from its start.

Chain of HOXB9 (P17482 171-250 T197M): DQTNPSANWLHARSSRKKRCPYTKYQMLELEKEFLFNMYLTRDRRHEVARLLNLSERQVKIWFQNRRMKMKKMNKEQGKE
Chain of CRX (O43186 26-111): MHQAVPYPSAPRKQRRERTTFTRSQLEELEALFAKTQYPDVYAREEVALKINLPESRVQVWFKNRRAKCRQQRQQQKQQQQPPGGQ
Chain of HOXA4 (Q00056 201-287 W262R): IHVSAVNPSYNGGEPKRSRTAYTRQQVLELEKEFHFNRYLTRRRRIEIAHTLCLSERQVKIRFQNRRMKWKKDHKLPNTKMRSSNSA

The first experiment concerns the target CRX (Homo sapiens, UniProt O43186 26-111). The experiment is described as follows: PBM; 200 nM protein, PBS. To be noted: dsDNA, one strand shown.
For CCCGACCC, the binding signal was 7.98 upbm affinity estimate (log intensity, higher = more binding, comparable within an allelic series).
Same read-out and setting: the figure for CACGCCCC is 8.24 upbm affinity estimate (log intensity, higher = more binding, comparable within an allelic series); for ACAGATTA it is 12.8 upbm affinity estimate (log intensity, higher = more binding, comparable within an allelic series); for TAACCTTA it is 9.78 upbm affinity estimate (log intensity, higher = more binding, comparable within an allelic series).
Still for that read-out and setting: for AGGTGCCC the value was 8.39 upbm affinity estimate (log intensity, higher = more binding, comparable within an allelic series).
Still for that read-out and setting: the figure for ACCAGCCC is 8.23 upbm affinity estimate (log intensity, higher = more binding, comparable within an allelic series); for GACGCGTC it is 8.63 upbm affinity estimate (log intensity, higher = more binding, comparable within an allelic series).
CCGTCGCC: the binding signal is 8.18 upbm affinity estimate (log intensity, higher = more binding, comparable within an allelic series).
On the same count and under the same terms, for GGGGCTCA the value was 9.96 upbm affinity estimate (log intensity, higher = more binding, comparable within an allelic series).
Same read-out and setting: for GCAGCTGC the value was 8.45 upbm affinity estimate (log intensity, higher = more binding, comparable within an allelic series); for GCCCGGGC, 8.05 upbm affinity estimate (log intensity, higher = more binding, comparable within an allelic series).
Still for that read-out and setting: the figure for AGATTAGC is 13 upbm affinity estimate (log intensity, higher = more binding, comparable within an allelic series); for CAGATTAG it is 13.1 upbm affinity estimate (log intensity, higher = more binding, comparable within an allelic series); for AGGGGACC it is 8.1 upbm affinity estimate (log intensity, higher = more binding, comparable within an allelic series).
For CCCTGATC, the binding signal was 10.2 upbm affinity estimate (log intensity, higher = more binding, comparable within an allelic series).
The same measure, in the same setting: for GGATTACA the value was 13.1 upbm affinity estimate (log intensity, higher = more binding, comparable within an allelic series); for CCAGGGGC, 7.85 upbm affinity estimate (log intensity, higher = more binding, comparable within an allelic series); for GAGGTACC, 8.08 upbm affinity estimate (log intensity, higher = more binding, comparable within an allelic series).
The same measure, in the same setting: the figure for GGGGACCC is 8.16 upbm affinity estimate (log intensity, higher = more binding, comparable within an allelic series).
Still for that read-out and setting: for CCCGTCCC the value was 8.36 upbm affinity estimate (log intensity, higher = more binding, comparable within an allelic series); for ATATTAAT, 11.6 upbm affinity estimate (log intensity, higher = more binding, comparable within an allelic series).
Take GATTAATA: the binding signal is 12.7 upbm affinity estimate (log intensity, higher = more binding, comparable within an allelic series).
On the same count and under the same terms, for ATAATCTG the value was 13 upbm affinity estimate (log intensity, higher = more binding, comparable within an allelic series); for CAGATTAA, 13.1 upbm affinity estimate (log intensity, higher = more binding, comparable within an allelic series).
Same read-out and setting: the figure for ATTTATGG is 10.2 upbm affinity estimate (log intensity, higher = more binding, comparable within an allelic series); for TGCGATAA it is 10.9 upbm affinity estimate (log intensity, higher = more binding, comparable within an allelic series).
Same read-out and setting: the figure for AGACTATC is 9.61 upbm affinity estimate (log intensity, higher = more binding, comparable within an allelic series); for TAATCTGA it is 12.9 upbm affinity estimate (log intensity, higher = more binding, comparable within an allelic series).
Consider GGGGCCCC, for which the binding signal was 8.9 upbm affinity estimate (log intensity, higher = more binding, comparable within an allelic series).
The same measure, in the same setting: the figure for CGCACCGC is 8.16 upbm affinity estimate (log intensity, higher = more binding, comparable within an allelic series); for CGGATGAG it is 9.93 upbm affinity estimate (log intensity, higher = more binding, comparable within an allelic series).
Turning to GCAGATTA, the binding signal is 13 upbm affinity estimate (log intensity, higher = more binding, comparable within an allelic series).
As to CCCCTGGA, the binding signal is 8.32 upbm affinity estimate (log intensity, higher = more binding, comparable within an allelic series).
Same read-out and setting: the figure for ACTAATCG is 12.1 upbm affinity estimate (log intensity, higher = more binding, comparable within an allelic series).
For ATTATCTC, the binding signal was 11.7 upbm affinity estimate (log intensity, higher = more binding, comparable within an allelic series).
Still for that read-out and setting: the figure for ACGCAACG is 8.38 upbm affinity estimate (log intensity, higher = more binding, comparable within an allelic series).
On the same count and under the same terms, the figure for CTGGGGCA is 8.18 upbm affinity estimate (log intensity, higher = more binding, comparable within an allelic series); for CTGCTGGC it is 8.31 upbm affinity estimate (log intensity, higher = more binding, comparable within an allelic series).
The same measure, in the same setting: for GTGGATTA the value was 13.3 upbm affinity estimate (log intensity, higher = more binding, comparable within an allelic series); for CCAGATTA, 13 upbm affinity estimate (log intensity, higher = more binding, comparable within an allelic series).

A further experiment deals with T1, VENTX (Homo sapiens, UniProt O95231 78-163, R121Q).
T1 sequence: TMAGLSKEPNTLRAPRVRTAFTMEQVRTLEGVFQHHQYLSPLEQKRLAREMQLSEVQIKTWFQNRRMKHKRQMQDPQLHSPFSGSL
In words: PBM; 200 nM protein, PBS. The settings on record: dsDNA, one strand shown.
CCCGACCC: the binding signal was 7.97 upbm affinity estimate (log intensity, higher = more binding, comparable within an allelic series).
On the same count and under the same terms, the figure for ACAGATTA is 10.5 upbm affinity estimate (log intensity, higher = more binding, comparable within an allelic series); for AGATTAGC it is 10.5 upbm affinity estimate (log intensity, higher = more binding, comparable within an allelic series).
With CAGATTAG, the binding signal was 10.6 upbm affinity estimate (log intensity, higher = more binding, comparable within an allelic series).
The same measure, in the same setting: for GGATTACA the value was 9.08 upbm affinity estimate (log intensity, higher = more binding, comparable within an allelic series); for GAGGTACC, 8.02 upbm affinity estimate (log intensity, higher = more binding, comparable within an allelic series).
For GATTAATA, the binding signal is 11.2 upbm affinity estimate (log intensity, higher = more binding, comparable within an allelic series).
Same read-out and setting: for ATAATCTG the value was 9.97 upbm affinity estimate (log intensity, higher = more binding, comparable within an allelic series); for CAGATTAA, 10.7 upbm affinity estimate (log intensity, higher = more binding, comparable within an allelic series).
Same read-out and setting: for TAATCTGA the value was 10.3 upbm affinity estimate (log intensity, higher = more binding, comparable within an allelic series).
The same measure, in the same setting: the figure for GCAGATTA is 10.3 upbm affinity estimate (log intensity, higher = more binding, comparable within an allelic series).
Take CCCCTGGA: the binding signal was 7.92 upbm affinity estimate (log intensity, higher = more binding, comparable within an allelic series).
Still for that read-out and setting: the figure for ACTAATCG is 11.6 upbm affinity estimate (log intensity, higher = more binding, comparable within an allelic series); for CTGGGGCA it is 8.13 upbm affinity estimate (log intensity, higher = more binding, comparable within an allelic series); for CTGCTGGC it is 7.75 upbm affinity estimate (log intensity, higher = more binding, comparable within an allelic series).
For the sequence CCAGATTA, the binding signal is 10 upbm affinity estimate (log intensity, higher = more binding, comparable within an allelic series).

A further experiment concerns the target HOXB9 (Homo sapiens, UniProt P17482 171-250, T197M). The experiment is described as follows: PBM; 200 nM protein, PBS. The settings on record: dsDNA, one strand shown.
With CACGCCCC, the binding signal was 8.49 upbm affinity estimate (log intensity, higher = more binding, comparable within an allelic series).
As to CCAGGGGC, the binding signal was 8.38 upbm affinity estimate (log intensity, higher = more binding, comparable within an allelic series).
Still for that read-out and setting: the figure for ATATTAAT is 10.2 upbm affinity estimate (log intensity, higher = more binding, comparable within an allelic series); for ATTTATGG it is 9.79 upbm affinity estimate (log intensity, higher = more binding, comparable within an allelic series).
Still for that read-out and setting: the figure for GGGGCCCC is 8.67 upbm affinity estimate (log intensity, higher = more binding, comparable within an allelic series).

In a further experiment the target is T2, SIX6 (Homo sapiens, UniProt O95475 114-200, L167I).
T2 sequence: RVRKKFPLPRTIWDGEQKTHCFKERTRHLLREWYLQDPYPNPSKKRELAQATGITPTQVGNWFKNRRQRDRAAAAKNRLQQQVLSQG
In words: PBM; 200 nM protein, PBS. To be noted: dsDNA, one strand shown.
On to CACGCCCC, for which the binding signal was 9.05 upbm affinity estimate (log intensity, higher = more binding, comparable within an allelic series).
As to AGGTGCCC, the binding signal was 8.91 upbm affinity estimate (log intensity, higher = more binding, comparable within an allelic series).
On the same count and under the same terms, for CCGTCGCC the value was 8.85 upbm affinity estimate (log intensity, higher = more binding, comparable within an allelic series); for GCAGCTGC, 9.09 upbm affinity estimate (log intensity, higher = more binding, comparable within an allelic series).
On the same count and under the same terms, the figure for CCCTGATC is 10.2 upbm affinity estimate (log intensity, higher = more binding, comparable within an allelic series).
On the same count and under the same terms, the figure for CCAGGGGC is 8.79 upbm affinity estimate (log intensity, higher = more binding, comparable within an allelic series); for AGACTATC it is 10.2 upbm affinity estimate (log intensity, higher = more binding, comparable within an allelic series).
On to GGGGCCCC, for which the binding signal was 9.09 upbm affinity estimate (log intensity, higher = more binding, comparable within an allelic series).
The same measure, in the same setting: the figure for CGCACCGC is 8.91 upbm affinity estimate (log intensity, higher = more binding, comparable within an allelic series); for ACGCAACG it is 9.07 upbm affinity estimate (log intensity, higher = more binding, comparable within an allelic series); for CTGCTGGC it is 8.86 upbm affinity estimate (log intensity, higher = more binding, comparable within an allelic series).

The next experiment addresses HOXA4 (Homo sapiens, UniProt Q00056 201-287, W262R). The experiment is described as follows: PBM; 200 nM protein, PBS. To be noted: dsDNA, one strand shown.
For the sequence CACGCCCC, the binding signal was 9.84 upbm affinity estimate (log intensity, higher = more binding, comparable within an allelic series).
Still for that read-out and setting: for GGGGCTCA the value was 9.76 upbm affinity estimate (log intensity, higher = more binding, comparable within an allelic series).
On to CCCGTCCC, for which the binding signal is 9.79 upbm affinity estimate (log intensity, higher = more binding, comparable within an allelic series).
The same measure, in the same setting: the figure for GTGGATTA is 10.2 upbm affinity estimate (log intensity, higher = more binding, comparable within an allelic series).

The target of the next experiment is HOXC9 (Homo sapiens, UniProt P31274 178-260, K195R). In words: PBM; 200 nM protein, PBS. To be noted: dsDNA, one strand shown.
Chain of HOXC9 (P31274 178-260 K195R): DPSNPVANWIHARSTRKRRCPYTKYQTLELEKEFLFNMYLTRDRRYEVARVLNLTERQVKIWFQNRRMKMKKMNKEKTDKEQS
With ACCAGCCC, the binding signal is 9.73 upbm affinity estimate (log intensity, higher = more binding, comparable within an allelic series).
Still for that read-out and setting: the figure for GACGCGTC is 9.76 upbm affinity estimate (log intensity, higher = more binding, comparable within an allelic series).
Still for that read-out and setting: the figure for AGGGGACC is 9.61 upbm affinity estimate (log intensity, higher = more binding, comparable within an allelic series); for GGGGACCC it is 9.36 upbm affinity estimate (log intensity, higher = more binding, comparable within an allelic series); for ATATTAAT it is 12.5 upbm affinity estimate (log intensity, higher = more binding, comparable within an allelic series).
Still for that read-out and setting: for ATTTATGG the value was 12.7 upbm affinity estimate (log intensity, higher = more binding, comparable within an allelic series).
For the sequence ATTATCTC, the binding signal was 11.4 upbm affinity estimate (log intensity, higher = more binding, comparable within an allelic series).

For the next experiment, the target named is T3, VENTX (Homo sapiens, UniProt O95231 78-163).
T3 sequence: T1 sequence with Q44R
The experiment is described as follows: PBM; 200 nM protein, PBS. The settings on record: dsDNA, one strand shown.
Consider CCCGACCC, for which the binding signal is 8.07 upbm affinity estimate (log intensity, higher = more binding, comparable within an allelic series).
The same measure, in the same setting: the figure for GGATTACA is 9.3 upbm affinity estimate (log intensity, higher = more binding, comparable within an allelic series).
Still for that read-out and setting: the figure for GAGGTACC is 8.04 upbm affinity estimate (log intensity, higher = more binding, comparable within an allelic series).
On the same count and under the same terms, the figure for GATTAATA is 11.8 upbm affinity estimate (log intensity, higher = more binding, comparable within an allelic series).
As to CCCCTGGA, the binding signal was 7.83 upbm affinity estimate (log intensity, higher = more binding, comparable within an allelic series).
Still for that read-out and setting: for ACTAATCG the value was 12.6 upbm affinity estimate (log intensity, higher = more binding, comparable within an allelic series).
